Assay results taken from PubChem BioAssay (NCI).
Compounds without any hit were thinned out: in the full panel of roughly 79,000, 15% have a hit. No stated cut-off is given here; in the data, active means growth inhibition above about 70%; inactive means the rest.

Columns and labels:
[1] = NCI Yeast Anticancer Drug Screen. Data for the rad50 strain (AID 155);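 further: 0% = growth of vehicle-only cultures of the same strain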; settings: S. cerevisiae rad50 strain growth inhibition; at 50.0 µM; stronger effect = higher value
Method in brief: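 DNA repair mutant yeast, compound exposure, growth read-out; inhibition is taken relative to vehicle.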

[2] = NCI Yeast Anticancer Drug Screen. Data for the mec2-1 strain (AID 157); settings: S. cerevisiae mec2-1 strain, at 50.0 µM, stronger effect = higher value
Method in brief: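 mec2-1 yeast strain, carrying an alteration in DNA damage repair or cell cycle control, was exposed to compounds; growth inhibition was measured relative to vehicle-treated controls.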

[3] = NCI Yeast Anticancer Drug Screen. Data for the sgs1 mgt1 strain (AID 161);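 further: 0% = growth of cultures given vehicle only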; settings: S. cerevisiae sgs1 mgt1 strain, at 50.0 µM, stronger effect = higher value
Method in brief: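 Growth of a repair-deficient yeast mutant was monitored after compound treatment and expressed as inhibition relative to vehicle-treated cultures.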

[4] = NCI Yeast Anticancer Drug Screen. Data for the cln2 rad14 strain (AID 165);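 further: 0% = growth equal to vehicle treated cultures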; settings: S. cerevisiae cln2 rad14 strain, at 50.0 µM, stronger effect = higher value
Method in brief: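 Yeast carrying cln2 and rad14 alterations (cell cycle control and DNA damage repair) were exposed to compounds. Growth inhibition was measured against vehicle-treated controls.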

[5] = NCI Yeast Anticancer Drug Screen. Data for the bub3 strain (AID 167); settings: S. cerevisiae bub3 mutant strain, at 50.0 µM, stronger effect = higher value
Method in brief: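 In this screen, a yeast mutant lacking normal mitotic checkpoint function is challenged with compound. Relative growth versus vehicle gives the inhibition value.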

[6] = NCI Yeast Anticancer Drug Screen. Data for the mlh1 rad18 strain (AID 175); settings: S. cerevisiae mlh1 rad18 strain growth inhibition; at 50.0 µM; stronger effect = higher value
Method in brief: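 Growth inhibition of the yeast strain was measured after compound exposure and expressed relative to vehicle-treated controls. The strain carries defined defects in DNA damage repair.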

Measured: growth inhibition

O=C(O)CCCC1(CCCC(=O)O)OCCO1
inactive: [1] 9.6% | [2] -4.45% | [3] -22.9% | [4] -60.5% | [5] -13.8% | [6] -2.8%

COc1ccc2c3c([nH]c2c1)CCN(Cc1ccccc1)C3
inactive: [1] -31.1% | [2] -21.6% | [3] 13.8% | [4] 19.6% | [5] 15.2% | [6] 1.1%

c1ccc2c(c1)CCc1ccccc1N=N2
inactive: [1] -8.1% | [2] -1.55% | [3] -17.1% | [4] -30.4% | [5] -1.4% | [6] 5.35%

O=C1NC(=O)C(=C/C=C/C=C\C2C(=O)NC(=O)NC2=O)C(=O)N1
inactive: [1] -15.1% | [2] -38.4% | [3] -10.1% | [4] 2.1% | [5] -23.1% | [6] -10.6%

C[Si]1(C)CC[Si](C)(C)OS(=O)(=O)O1
inactive: [1] 8.2% | [2] -8.35% | [3] -4.75% | [4] -49.8% | [5] -9.05% | [6] 3.6%

CC(C(N)=O)C(=O)c1ccccc1 (stereo unspecified)
inactive: [1] 9.9% | [2] -12.4% | [3] -24.3% | [4] -7.15% | [5] -21.2% | [6] 0.15%

CCCCn1c(-c2ccccc2)cs/c1=N\N=C1C=C(C(C)(C)C)C(=O)C(C(C)(C)C)=C1
inactive: [1] 12.2% | [2] -13.9% | [3] 0.05% | [4] -35.2% | [5] -16.9% | [6] 16.9%

CC(S)c1ccccc1 (stereo unspecified)
inactive: [1] 6.4% | [2] -0.55% | [3] 13.2% | [4] 11.9% | [5] 25.7% | [6] 14.4%

CCOC(=O)/C=C(\Nc1ccc(C(c2ccccc2)(c2ccccc2)c2ccccc2)cc1)C(=O)OCC
inactive: [1] 38.2% | [2] 9.9% | [3] 32% | [4] 20.2% | [5] -7.3% | [6] 27.1%

Cc1ccc(C(=O)OC(C)C)cc1N=NN(C)C
inactive: [1] 32.4% | [2] -11.4% | [3] 11.1% | [4] 27.1% | [5] 6.45% | [6] -15.9%

N#CCCN(CCc1ccccn1)CN1C(=O)c2ccccc2C1=O
inactive: [1] 10% | [2] -4.85% | [3] -3.75% | [4] -7.45% | [5] 3.25% | [6] -13.2%

CC1(C)OC2COC(CNCC3OCC4OC(C)(C)OC34)C2O1 (stereo unspecified)
inactive: [1] 3% | [2] -14.4% | [3] -6.75% | [4] -22.3% | [5] -14.8% | [6] 4.55%

O=C(O)/C(=C\c1cccc(O)c1)c1ccccc1
inactive: [1] -19.4% | [2] -30.4% | [3] -16.4% | [4] -6.65% | [5] -3.2% | [6] -6%

Cc1ccsc1C(=O)C(CC(=O)c1cccs1)c1ccsc1 (stereo unspecified)
inactive: [1] -5.45% | [2] -8.45% | [3] -0.9% | [4] 17.3% | [5] 25.4% | [6] 16.4%

O=[N+]([O-])c1ccc(N/N=C/CCCCl)c([N+](=O)[O-])c1
inactive: [1] 6.6% | [2] -17.3% | [3] 13.2% | [4] 12.4% | [5] 11.1% | [6] 9.05%

O=c1cc(C(Br)(Br)Br)[nH]c2ccccc12
inactive: [1] 19.4% | [2] 3.25% | [3] 9.45% | [4] -5.7% | [5] 4.55% | [6] 18%

CCOC(=O)C1Oc2ccccc2OC1C (stereo unspecified)
inactive: [1] 24.5% | [2] -15.7% | [3] 9.45% | [4] 12.9% | [5] 16.3% | [6] 3.85%

COc1ccc(Cl)cc1NC(=O)Nc1ccc(SC)cc1
inactive: [1] 24.1% | [2] 50.6% | [3] 56.5% | [4] 20.8% | [5] 33% | [6] 35.5%

C#CC(N)=O
inactive: [1] -9.6% | [2] 11.4% | [3] -0.6% | [4] -20.6% | [5] -6% | [6] 4.4%

Cn1c(-c2ccc(Br)cc2)cc2[nH]c(=S)nc(N)c2c1=O
inactive: [1] -16.8% | [2] -23.9% | [3] -14% | [4] -12.3% | [5] -7.75% | [6] 2.5%

C/C(CC(=O)CCC(=O)Nc1cccc(C(F)(F)F)c1)=N\NC(=O)NN
inactive: [1] -25.8% | [2] -16.8% | [3] -26.4% | [4] 1.95% | [5] -13.9% | [6] -15.8%

CC(=O)OC1CC(OC(C)=O)C(OC(C)=O)C(C)O1 (stereo unspecified)
inactive: [1] 1.15% | [2] 17.9% | [3] 4.7% | [4] -15.7% | [5] -1.85% | [6] 5.45%

CC(=O)[O-].O=S(=O)(Nc1ncccn1)c1ccc(N=Cc2ccccc2O)cc1.O=S(=O)(Nc1ncccn1)c1ccc(N=Cc2ccccc2O)cc1.[Cu+2]
inactive: [1] -7.4% | [2] -21.6% | [3] -17.4% | [4] -8.25% | [5] -17.6% | [6] -1.35%

N#CC1(NC2CCCCC2)CCN(Cc2ccccc2)CC1
inactive: [1] -5.5% | [2] -11.9% | [3] -6.1% | [4] 4.1% | [5] -7.5% | [6] -1.75%

CCOC(=O)NC(Nc1ccc(F)cc1F)(C(F)(F)F)C(F)(F)F
inactive: [1] 12.8% | [2] -23.4% | [3] -15.7% | [4] 10.2% | [5] -14.8% | [6] 1.4%

O=C(NC(=O)c1cc2cc(Br)cc(Br)c2oc1=O)Oc1ccccc1
inactive: [1] 24.9% | [2] 19.4% | [3] 14.1% | [4] 25.4% | [5] -2.55% | [6] 13.1%

CCCCCCCc1c(C)c2ccc(OC)cc2[nH]c1=O
inactive: [1] -9.8% | [2] -29.1% | [3] -5.8% | [4] -5% | [5] -6.85% | [6] -5.15%

CC(O)(CCCCCl)c1nc2ccccc2s1 (stereo unspecified)
inactive: [1] 20.9% | [2] -8.05% | [3] 25.4% | [4] -0.8% | [5] 11.9% | [6] 17.1%

Cc1cc(C(C)(C)C)cc(Cc2cc(C(C)(C)C)cc(Cc3cc(C(C)(C)C)cc(C)c3O)c2O)c1O
inactive: [1] -25.8% | [2] -4.75% | [3] -43.3% | [4] -13.3% | [5] -0.6% | [6] -24%

NC(=O)/N=N/C(N)=O
inactive: [1] 10.8% | [2] -1.05% | [3] 13.6% | [4] 15.2% | [5] 21.1% | [6] 27.7%

CC/C=C(\C)C(C#N)(CCC)C(=O)OCC (stereo unspecified)
inactive: [1] -1.8% | [2] -34.1% | [3] -20.9% | [4] -0.75% | [5] -25.6% | [6] -31.7%

O=C1/C(=C/c2ccc3c(c2)CCC3)Cc2cc3c(cc21)CCC3
inactive: [1] -10% | [2] 11.7% | [3] -23.4% | [4] 21.4% | [5] -1.15% | [6] 4.75%

CCCCNc1ccc2c(C)c(Cc3ccccc3)c(=O)oc2c1
inactive: [1] 9.3% | [2] -7.5% | [3] 20.3% | [4] 2.35% | [5] 4.65% | [6] -11%

CC(C)CCC(=O)OCC(=O)c1ccc(-c2ccccc2)cc1
inactive: [1] 8.55% | [2] -13.1% | [3] 7.25% | [4] -1.45% | [5] 23.9% | [6] 9.1%

Nc1ccc(C(=O)Nc2nccs2)cc1
inactive: [1] 8.4% | [2] 12.6% | [3] 6.8% | [4] -19.8% | [5] 14.6% | [6] 4.75%

O=S(Cc1ccccc1)/C(=C/NC(=S)N=Nc1c(O)[nH]c2ccccc12)c1ccccc1 (stereo unspecified)
inactive: [1] 15.3% | [2] -11.1% | [3] 14.2% | [4] 33.2% | [5] -4.1% | [6] -3.1%

COc1cc(NCCCCC2CCCCN2)c2ncccc2c1 (stereo unspecified)
inactive: [1] 15.7% | [2] 2% | [3] 39% | [4] -11.4% | [5] 55.5% | [6] 48.8%

CCCCCCC(O)Cc1ccccc1 (stereo unspecified)
inactive: [1] 5.95% | [2] 5.1% | [3] -5.5% | [4] -12.3% | [5] -24.9% | [6] 1.2%

COc1ccccc1C(OC)c1ccccc1C(=O)O (stereo unspecified)
inactive: [1] -10.9% | [2] -17.1% | [3] -1.4% | [4] -12.5% | [5] -4.7% | [6] -16.1%

O=C(Nc1ccc(S(=O)(=O)NC2CCCCC2)cc1)Oc1ccc([N+](=O)[O-])cc1
inactive: [1] 32.5% | [2] 3.55% | [3] 18.4% | [4] 10.8% | [5] 8.4% | [6] 19.4%

O=C(CCSc1ncnc2nc[nH]c12)c1ccccc1
inactive: [1] -24.8% | [2] 20.4% | [3] -3.05% | [4] -36.2% | [5] 4.3% | [6] 12.1%
